In experiment [1] the target is Cellular tumor antigen p53 (Homo sapiens) (UniProt P04637). In words: Primary qHTS for small molecule compounds that upregulate eGFP-tagged delta133p53alpha (in N-terminal) cells. (AID 2060322).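 For activation: series mostly up to about 56 µM; 0% = DMSO vehicle and 100% = reference activator.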 Note: nearly all actives have a fitted effect of over 75% in size. Note: potency is the fitted concentration of half-maximal effect. The note with it: NCI-H358 eGFP-delta133p53alpha fluorescence, 24 h; activation: hits give high values. The essentials: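 NCI-H358 cells pre-induced 24 h with 10 ng/ml doxycycline to express N-terminal eGFP-delta133p53alpha, then dosed 24 h at 37C without doxycycline; fixed, Hoechst-stained, GFP intensity by laser scanning cytometry, normalized to DMSO (0%) and 57.5 uM 5-azacytidine (100%).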
In general terms: qHTS replaces the single test concentration by a dilution series.

Experiment [2] is described as follows: BET inhibitor-based combinations targeting novel dependencies in MECOM-rearranged (r) AML: SET-2 cell line (AID 2202231).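 For viability: plate controls were DMSO treated cells for no effect and wells without cells for full effect.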 Note: nearly all actives have a fitted effect of over 35% in size. Note: potency is the fitted concentration of half-maximal effect. The conditions noted are these: SET-2 AML cells viability, CellTiter-Glo luminescence, 48 h; viability: hits give low values, concentration not given here. An outline of the steps:
(§1)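 AML cell lines seeded at 500 cells/well, treated with 11-point dose curves for 48 h. Viability by CellTiter-Glo luminescence, normalised to DMSO and empty wells; activity expressed as AUC and per-cell-line Z-transformed AUC.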

Experiment [3] is described as follows: BET inhibitor-based combinations targeting novel dependencies in MECOM-rearranged (r) AML: OCI-AML3 cell line (AID 2202232). Note: nearly all actives have a fitted effect of over 35% in size. Note: potency is the fitted concentration of half-maximal effect. The note with it: Potency: OCI-AML3 viability. An outline of the steps:
as §1

Experiment [4] in a line: BET inhibitor-based combinations targeting novel dependencies in MECOM-rearranged (r) AML: MV-4-11 cell line (AID 2202233). Note: nearly all actives have a fitted effect of over 45% in size. Note: potency is the fitted concentration of half-maximal effect. The essentials:
(§2)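 Cells at 500/well were exposed for 48 hr to MIPE v5.0 drugs as 11-point dose curves. Viability was read by CellTiter-Glo luminescence and normalized to DMSO and empty-well controls. Activity was expressed as AUC and per-cell-line Z-AUC.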

Experiment [5] is described as follows: BET inhibitor-based combinations targeting novel dependencies in MECOM-rearranged (r) AML: HNT-34 cell line (AID 2202234). Note: nearly all actives have a fitted effect of over 35% in size. Note: potency is the fitted concentration of half-maximal effect. The essentials: as §2
The nature of experiment [6]: BET inhibitor-based combinations targeting novel dependencies in MECOM-rearranged (r) AML: UCSD-AML1 cell line (AID 2202235). Note: nearly all actives have a fitted effect of over 40% in size. Note: potency is the fitted concentration of half-maximal effect. An outline of the steps: as §2
Experiment [7] can be described thus: BET inhibitor-based combinations targeting novel dependencies in MECOM-rearranged (r) AML: AML-191 cell line (AID 2202236; note: nearly all actives have a fitted effect of over 35% in size; note: potency is the fitted concentration of half-maximal effect). The essentials:
as §1

The nature of experiment [8]: BET inhibitor-based combinations targeting novel dependencies in MECOM-rearranged (r) AML: AML-194 cell line (AID 2202237; note: nearly all actives have a fitted effect of over 40% in size; note: potency is the fitted concentration of half-maximal effect). The essentials: as §1
Experiment [9] has as its target Retinaldehyde dehydrogenase 3 (Homo sapiens) (UniProt P47895). In words: qHTS for Inhibitors of the Aldehyde Dehydrogenase Family (ALDH1A3) Primary screen (AID 2061315).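 Note: plate controls were DMSO vehicle for no effect and reference inhibitor for full effect.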

The results in this text go back to PubChem BioAssay (NCATS).

As usually defined, the viability is a read-out of living cells in per cent, often relative to untreated cells.

Values joined by “and” are separate entries in the source; they are usually repeats but may differ in a detail not shown here. Equal entries are not always repeated. Inconclusive results are not listed. Values without a mark were called inactive. Active and inactive are the calls of the source. Calls come from the whole dose curve; as a rule, active = well fitted curve in the direction sought with a large enough effect; inconclusive = small, poorly fitted or top-dose-only effect, or another doubt; inactive = no such curve, though single readings can be large; an effect the other way counts as inactive or inconclusive.

Chain of Cellular tumor antigen p53 (Homo sapiens) (P04637 whole entry, looked up): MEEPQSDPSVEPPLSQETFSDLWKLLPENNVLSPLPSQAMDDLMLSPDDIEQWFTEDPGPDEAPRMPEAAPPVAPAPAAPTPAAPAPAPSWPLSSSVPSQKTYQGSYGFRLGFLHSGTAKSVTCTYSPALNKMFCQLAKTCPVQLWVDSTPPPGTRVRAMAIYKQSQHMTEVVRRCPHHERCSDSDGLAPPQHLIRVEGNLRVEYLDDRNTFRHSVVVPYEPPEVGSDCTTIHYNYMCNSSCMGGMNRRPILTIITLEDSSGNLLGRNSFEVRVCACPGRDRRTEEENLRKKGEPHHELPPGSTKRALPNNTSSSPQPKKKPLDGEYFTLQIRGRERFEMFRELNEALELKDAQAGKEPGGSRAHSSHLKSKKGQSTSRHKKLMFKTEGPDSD

Take `C[C@H](NC(=O)c1sccc1OCc1ccc(Cl)cc1)c1ccccc1`: in experiment [1], the activation was 16.4%. Also, the Potency in [2] was 16600 nM (active); in [4], 13200 nM (active). For the same molecule, the Potency entry in [3], in experiment [5], in experiment [6], in experiment [7] and in experiment [8] was “inactive” in each case.
Take `C[C@H](Nc1ncnc2nc[nH]c12)c1cc2cccc(Cl)c2c(=O)n1-c1ccccc1`: in [1], the activation is 7%. Besides, the Potency result in [9] was “inactive”. Also, the Potency was 18600 nM (active) in experiment [2], 934 nM (active) in experiment [3] and 1320 nM (active) in experiment [6].
As for `CC[C@H](Nc1ncnc2nc[nH]c12)c1nc2cccc(F)c2c(=O)n1-c1ccccc1`, the activation in experiment [1] is 21.6% and 7.67%. The Potency entry in [9] is “inactive”. For the same molecule, the viability in experiment [2] is 94.4%. Also, the Potency in experiment [3] was 4680 nM (active); in experiment [6], 5900 nM (active).
As to `CC(=O)OCC(=O)[C@@]12N=C(C)O[C@@H]1C[C@H]1[C@@H]3CCC4=CC(=O)C=C[C@]4(C)[C@H]3[C@@H](O)C[C@@]12C`, the activation in [1] was -1.69%. In [2], the viability was 113%. Further, the Potency entry in experiment [3], in experiment [4], in experiment [5] and in experiment [6] was “inactive” throughout.
On to `C=C(C)[C@@H]1CC[C@]2(C)CC[C@]3(C)[C@H](CC[C@@H]4[C@@]5(C)CC[C@H](O)C(C)(C)[C@H]5CC[C@]43C)[C@@H]12`, for which the activation in experiment [1] was -1.45%. The viability in experiment [2] is 117%. The Potency entry in [3], in experiment [4], in [5], in [6], in [7] and in experiment [8] was “inactive” in each case.
For the molecule `Cc1cc(Nc2nc(N[C@@H](C)c3ccc(F)cc3)c(C#N)cc2F)n[nH]1`, the Potency in [1] is 16900 nM (active); in experiment [3], 525 nM (active); in experiment [4], 662 nM (active); in experiment [6] it was 525 nM (active); in experiment [7] it was 105 nM (active); in experiment [8], 166 nM (active). The Potency entry in experiment [9] is “inactive”.
Regarding `COC[C@H](NC(=O)c1cnc(C)s1)C(=O)N[C@@H](COC)C(=O)N[C@@H](Cc1ccccc1)C(=O)[C@@]1(C)CO1`, the Potency in [1] is 17200 nM (active); in experiment [2] it was 166 nM (active); in [3], 93.4 nM (active); in experiment [4], 83.3 nM (active); in experiment [5], 93.4 nM (active); in [6] it was 132 nM (active). Further, the Potency in experiment [7] was 186 nM (active); in experiment [8], 332 nM (active).
As to `Clc1ccc(C(Cn2ccnc2)OCc2c(Cl)cccc2Cl)c(Cl)c1` (stereo unspecified), the activation in experiment [1] was 27.9% and 17%. Moreover, in experiment [9], the Potency entry is “inactive”. For the same molecule, the Potency in [3] was 10500 nM (active); in experiment [4], 18600 nM (active); in experiment [5], 26300 nM (active); in experiment [8] it was 18600 nM (active).
For `Nc1nc2c(c(=O)[nH]1)N(C=O)[C@H](CNc1ccc(C(=O)N[C@@H](CCC(=O)O)C(=O)O)cc1)CN2`, in experiment [1], the activation is 10.2%. For the same molecule, the viability in experiment [2] is 115%. In addition, the Potency entry in [3], in experiment [4], in experiment [5], in experiment [6] and in experiment [7] was “inactive” in each case.
For `Cc1cc(Nc2ncc3c(n2)N(C)C(=O)N(c2cc(NC(=O)c4cccc(C(F)(F)F)c4)ccc2C)C3)n(C)n1`, the Potency in experiment [1] was 432 nM (active); in experiment [2], 833 nM (active); in experiment [3] it was 296 nM (active); in experiment [4], 37.2 nM (active); in experiment [5] it was 26.3 nM (active); in experiment [6], 417 nM (active). Also, the Potency in [7] is 235 nM (active).
For the molecule `CC(C)NC[C@@H](C(=O)N1CCN(c2ncnc3c2[C@H](C)C[C@H]3O)CC1)c1ccc(Cl)cc1`, in [1], the Potency is 34300 nM (active). In addition, in experiment [2], the viability is 102%.
As to `CC(=O)OC[C@@H]1O[C@@H](n2ccc(=O)[nH]c2=O)[C@H](OC(C)=O)[C@H]1OC(C)=O`, the activation in [1] was 5.73%. Besides, the viability in experiment [2] is 108%. In addition, the Potency entry in [3], in experiment [4], in [5], in experiment [6], in [7] and in [8] was “inactive” in each case.
For the molecule `Nc1nc(Cl)nc2c1ncn2[C@@H]1O[C@H](CO)[C@@H](O)[C@@H]1F`, the activation in experiment [1] was -10.7%. Besides, the Potency was 263 nM (active) in experiment [2]; 148 nM (active) in [3]; 209 nM (active) in experiment [4]; 166 nM (active) in experiment [5]; 26.3 nM (active) in [6]; 74.2 nM (active) in [7].
Turning to `CCOc1cc(N2CCC(O)CC2)ccc1Nc1ncc2c(n1)N(C)c1ccccc1C(=O)N2C`, in experiment [1], the activation is 72.4%. Moreover, the Potency in [2] is 14800 nM (active); in experiment [3], 3320 nM (active); in [4], 2950 nM (active); in experiment [5], 14800 nM (active); in experiment [6], 8330 nM (active).
For `NCC1CCC(C(=O)O)CC1` (stereo unspecified), the activation in experiment [1] was 20.7%. Further, in experiment [2], the viability is 115%. The Potency entry in experiment [3], in experiment [4], in experiment [5], in [6], in experiment [7] and in [8] was “inactive” in each case.
Consider `c1cc(CN2CCCNCCNCCCNCC2)ccc1CN1CCCNCCNCCCNCC1`, for which the activation in experiment [1] was 39.7%. Further, the viability in experiment [2] is 87.5%. The Potency entry in [3], in experiment [4], in experiment [5], in experiment [6] and in experiment [7] was “inactive” each time.
For the molecule `CCc1ccc(OCc2ccccc2C(=O)Nc2ccc3nc(C)cc(N)c3c2)cc1`, the activation in experiment [1] is 45.3%. For the same molecule, the Potency in experiment [2] is 6610 nM (active); in experiment [3], 8330 nM (active); in experiment [4], 5900 nM (active); in experiment [5], 4170 nM (active); in [6] it was 7420 nM (active); in experiment [7], 7420 nM (active). Further, in experiment [8], the Potency was 6610 nM (active).
As to `O=C(O)c1ccc2cc(-c3ccc(O)c(C45CC6CC(CC(C6)C4)C5)c3)ccc2c1`, in experiment [1], the activation is -20.4%. Further, the Potency in experiment [2] is 590 nM (active); in experiment [3], 525 nM (active); in experiment [4] it was 934 nM (active); in experiment [5] it was 1050 nM (active); in experiment [6], 934 nM (active); in experiment [7], 934 nM (active). Moreover, in experiment [8], the Potency is 1050 nM (active).
